GLP-1R agonist = agonists of human GLP-1 receptor; P43220; HEK293 GLP-1R CRE-luciferase, luminescence, 4-6 h; cells express a hypersensitive GLP-1R form; Potency, µM (highest dose often 45.6 µM), usual class: activators; actives 0.007% (n = 380,000)
GLP1R inv ag = inverse agonists of human GLP-1 receptor | Potency, µM (top dose mostly 38.3 µM), actives largely listed as inhibitors | AID 624417 | actives 1.6% (n = 410,000) | HEK293 GLP-1R CRE-luciferase, luminescence, 24 h; GLP-1R form is constitutively active | P43220; further: nearly all actives have a fitted effect of over 55% in size
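qHTS in 1536-well format: reporter HEK293 cells expressing constitutive GLP-1R activity in DMEM + 10% Nu serum, 24 hr with compounds at 37 deg C, luminescence read after 12 min with detection reagent.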
ClpP mod = qHTS Assay for Activators of ClpP; purified B. subtilis ClpP, FRET peptide cleavage, 20 min; actives 1.9% (n = 340,000); AID 651965, 2013; ATP-dependent Clp protease proteolytic subunit (Bacillus subtilis (strain 168)), P80244; Potency, µM (series often up to 57.5 µM); active means well fitted falling curve with a large enough effect; inconclusive means small, poorly fitted or top-dose-only effect; inactive means no such curve, though single readings can be large or run the other way; further: the source files actives as falling curves though it sought activators and does not explain the sign; nearly all actives have a fitted effect of over 65% in size
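ClpP 10 microg/mL final, pH 8 Tris/KCl buffer with BSA, glycerol, Tween-20; compound pinned in; FRET-FV substrate; RT 20 min; Ex320/Em430; ΔFRET vs ADEP 5.8 microM, DMSO, no enzyme.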
HEK293 tox = cytotoxicity counter-screen for GLP-1 receptor inverse agonists. HEK293 cAMP-luciferase reporter cells, luminescence, 24 h. actives 0.13% (n = 410,000). Potency, µM (highest dose often 38.3 µM), usual class: inhibitors. AID 624418;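 further: loss of luciferase light is scored as toxicity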
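Luminescence readout: signal drop marks cytotoxicity. Plated cells grew 12 h at 37 °C, 5% CO2, received 23 nL compound for 24 h, then got luciferase reagent, read after 12 min at RT.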
Large screens that a line does not name were inactive; ! = a repeat was not active. Rows were chosen to be rich in hits. Some 3.2% of all compounds tested hit in one or more screens of this group. Unless noted, the call rests on the fitted dose curve; in most records, active means well fitted curve in the direction sought with a large enough effect; inconclusive means small, poorly fitted or top-dose-only effect, or another doubt; inactive means no such curve, though single readings can be large; an effect the other way counts as inactive or inconclusive.

CCN1CCN(c2nc(-c3ccccc3)nc3ccccc23)CC1	GLP1R inv ag inconclusive
CCOc1ccc2nc(NC3=NC(c4ccc(OC)cc4)CC(=O)N3)nc(C)c2c1 (centres undefined)	ClpP mod 32µM, HEK293 tox inconclusive
COc1cc2ccccc2cc1C(=O)Nc1nccs1	none
CCOC(=O)c1[nH]c(C)c(C(=O)OCC)c1C	GLP-1R agonist inconclusive
O=C(COc1cccc(NC(=O)c2cccc([N+](=O)[O-])c2)c1)c1ccc(Br)cc1	GLP1R inv ag 3.16µM
Cc1cccc(COC[C@H](Cc2ccccc2)N2CCN(C(=O)c3cc(Cl)cc(Cl)c3)CCC2=O)c1	GLP1R inv ag 11µM, HEK293 tox inconclusive
CCC1CCc2sc(C(=O)NC3CCN(Cc4ccccc4)CC3)cc2C1 (centres undefined)	GLP1R inv ag 5µM, HEK293 tox inconclusive
Cc1ccc(NS(=O)(=O)c2ccc3[nH]c4c(c3c2)CCCCC4)cc1	GLP1R inv ag 11µM, HEK293 tox inconclusive (no result: GLP-1R agonist)
O=C(c1ccccc1[N+](=O)[O-])N(CCc1ccccc1)Cc1ccccc1	GLP1R inv ag inconclusive
COc1ccccc1N1CCN(C(=O)c2ccc(CS(=O)c3ccccc3C)o2)CC1 (centres undefined)	GLP1R inv ag inconclusive
COc1ccc(F)cc1S(=O)(=O)NCCc1sc2nc(-c3ccc(F)cc3)nn2c1C	GLP1R inv ag inconclusive (no result: GLP-1R agonist)
Cc1cccc(C(=O)N2CCC(=O)N(C(COCc3cccc(C(F)(F)F)c3)Cc3ccccc3)CC2)c1 (centres undefined)	GLP1R inv ag inconclusive
c1ccc(-c2nc(-n3nc4ccccc4n3)nc3ccccc23)cc1	GLP1R inv ag inconclusive, ClpP mod 35.5µM
CCCCC(=O)Nc1cc(N(C)C)nc2ccccc12	ClpP mod 8.91µM
O=C(N/N=C/c1cc(Br)cc(Cl)c1O)c1ccc2c(c1)OCO2	GLP1R inv ag 2.5µM, HEK293 tox inconclusive (no result: ClpP mod)
Cc1c(Cl)cccc1NC(=O)Cn1nnc2sc3c(c2c1=O)CCCC3	none (no result: GLP-1R agonist)
CCCCNc1c(-c2cccc(-c3ccc(OC)cc3)c2)nc2cc(C)ccn12	GLP1R inv ag 11µM
COc1cc2c(cc1NS(=O)(=O)N1CCCCC1)oc1ccccc12	ClpP mod 32µM
CCCCOC(=O)C1CN(c2ccccc2)N=C1C(=O)OCC (centres undefined)	GLP1R inv ag 10µM, ClpP mod inconclusive
Cc1cc(/C=C/c2ccnc3ccccc23)ccc1N	none (no result: GLP-1R agonist, GLP1R inv ag, HEK293 tox)
Cc1cccc(Nc2nnc(SCC(=O)Nc3ccccc3[N+](=O)[O-])s2)c1	GLP1R inv ag inconclusive
CN(C)C(C)(C)C#CCCCCC#CC(C)(C)N(C)C	HEK293 tox inconclusive
CC(=O)Nc1ccc(NC(=O)c2ccc(-c3c(C)noc3C)c3ccoc23)cc1	none
COc1ccc(OC)c2sc(N3CCN(C(=O)CCS(=O)(=O)c4ccc(F)cc4)CC3)nc12	none (no result: GLP-1R agonist)
N#Cc1ccc(NC(=O)Nc2ccc(Cl)cc2)cc1	GLP1R inv ag 6.3µM
Oc1cc2cc(-c3csc(-c4ccc(F)cc4)n3)ccc2[nH]1	none (no result: GLP-1R agonist, GLP1R inv ag, HEK293 tox)
CC(O)COCC1OC2OC3C(COCC(C)O)OC(OC4C(COCC(C)O)OC(OC5C(COCC(C)O)OC(OC6C(COCC(C)O)OC(OC7C(COCC(C)O)OC(OC8C(COCC(C)O)OC(OC1C(OCC(C)O)C2OCC(C)O)C(OCC(C)O)C8OCC(C)O)C(OCC(C)O)C7OCC(C)O)C(OCC(C)O)C6OCC(C)O)C(OCC(C)O)C5OCC(C)O)C(OCC(C)O)C4OCC(C)O)C(OCC(C)O)C3OCC(C)O (centres undefined)	none (no result: GLP-1R agonist, GLP1R inv ag, HEK293 tox)
C=CCn1c(=NC(=O)c2ccco2)sc2cc(C(=O)OCC)ccc21	ClpP mod 22.4µM
CCOc1ccccc1N1CCN(C(=S)NC(=O)C23CC4CC(CC(C4)C2)C3)CC1	GLP1R inv ag inconclusive, HEK293 tox inconclusive
CC1CCN(c2nc(-c3ccncc3)nc3ccccc23)CC1	GLP1R inv ag 6.31µM
COc1cc(C(=O)Oc2ccccc2/C=N/NC(=O)c2ccc(C)c(Cl)c2)cc(OC)c1OC	HEK293 tox inconclusive
CCCOC(=O)c1cccc(NC(=O)c2c(-c3ccccc3Cl)noc2C)c1	GLP1R inv ag 8.9µM (no result: GLP-1R agonist)
O=C(c1nc2nc(-c3ccc(Cl)cc3)cc(C(F)(F)F)n2n1)N1CCOCC1	ClpP mod 18µM
CC(C)(C)n1nnnc1CN(Cc1ccco1)Cc1cc2cc3c(cc2[nH]c1=O)OCO3	ClpP mod 28.2µM
O=c1[nH]cnc2nn(-c3ccccc3)nc12	none
COc1cccc(CNC(=O)c2sc3nc[nH]c(=O)c3c2C)c1	ClpP mod 40µM (no result: GLP-1R agonist)
O=c1c2c3c(sc2nnn1CCCCOc1ccc(Cl)cc1)CCCC3	none (no result: GLP-1R agonist)
CC(C)COc1ccc(-c2nnc(-c3ccco3)o2)cc1	ClpP mod 16µM
Cc1cc(C)cc(NC(=O)CCS(=O)(=O)c2ccc3nc(C)sc3c2)c1	none (no result: GLP-1R agonist)
COc1cc(C(=O)O/N=C(\N)Cc2ccc([N+](=O)[O-])cc2)cc(OC)c1OC	GLP1R inv ag inconclusive, HEK293 tox inconclusive
O=C(Cc1ccccc1)NCc1ccc2c(c1)OCO2	none
Cc1ccc2c(c1)C(c1ccccc1)N(C(=O)c1ccc(S(=O)(=O)N3CCCC3)cc1)CC(=O)N2 (centres undefined)	none (no result: GLP-1R agonist)
O=C(Cn1c(-c2cccs2)cc2ccccc21)N1CCN(c2ccc(Cl)cc2)CC1	GLP1R inv ag inconclusive, ClpP mod 10µM (no result: GLP-1R agonist)
COc1ccc(-c2nc(C#N)c(NCCc3ccccc3)o2)cc1	ClpP mod 32µM
Cc1cccc2sc(N(CCCN(C)C)C(=O)c3ccc(C(=O)c4ccccc4)cc3)nc12	GLP1R inv ag 5.01µM, HEK293 tox inconclusive
COc1cccc(C(=O)Nc2ccccc2-c2nnc(-c3cc(OC)ccc3Br)o2)c1	none
Cc1ccc2nc(-c3ccc(C)c(NC(=O)COc4ccccc4Cl)c3)oc2c1	none (no result: GLP-1R agonist, GLP1R inv ag, HEK293 tox)
COc1ccc(-c2nc(S(=O)(=O)c3ccccc3)c(N3CCN(C)CC3)o2)cc1	none
CN(C(=O)COC(=O)C12CC3CC(CC(Cl)(C3)C1)C2)C1(C#N)CCCCC1	GLP1R inv ag 13µM
Cc1ccc2c(c1)c1cccc3c1n2CCN3CCC(N)=O	ClpP mod 14µM
O=C(COc1ccc(F)cc1)Nc1cccc(OCc2cc(=O)n3ccccc3n2)c1	none (no result: GLP-1R agonist)
CCn1nnc2cc(C(=O)Nc3ccc(C)c(Cl)c3)ccc21	none (no result: GLP-1R agonist)
COc1cc2c(cc1OC)-c1cc(N3CCCc4ccccc43)nc(=O)n1CC2	GLP-1R agonist inconclusive
CN(C)c1nccc(N(Cc2ccccc2)Cc2ccccc2)c1C#N	GLP1R inv ag 11.2µM, ClpP mod inconclusive
COC(=O)C1=C(C)NC(C)=C(C(=O)OC)C1c1cn(-c2ccccc2)nc1-c1ccco1	ClpP mod 28µM
CC(C)c1ccc(S(=O)(=O)c2nnn3c2nc(N2CCCCC2)c2sccc23)cc1	ClpP mod 25.1µM (no result: GLP-1R agonist)
CC1Cc2ccccc2N1S(=O)(=O)c1nnc(NC(=O)c2ccccc2)s1 (centres undefined)	GLP1R inv ag inconclusive (no result: GLP-1R agonist)
COc1ccc2[nH]c(=O)c(CN(CCc3ccccc3)Cc3nnnn3CC3CCCO3)cc2c1 (centres undefined)	ClpP mod 25.1µM
CCc1ccccc1Nc1ncnc2c1cnn2-c1ccc(C)cc1C	GLP1R inv ag 13µM (no result: GLP-1R agonist)
O=C(Nc1ccc(OC(F)F)cc1)c1nc(S(=O)(=O)Cc2ccccc2F)ncc1Cl	none (no result: GLP-1R agonist, GLP1R inv ag, HEK293 tox)
Cc1c(NC(=O)c2ccc(-c3ccccc3)cc2)cccc1C(=O)O	GLP1R inv ag 3.2µM
Oc1ccccc1-c1nc2ccccc2nc1-c1ccccc1	GLP1R inv ag 11µM (no result: ClpP mod)

Source: PubChem (National Center for Advancing Translational Sciences (NCATS))
